These results are taken from PubChem BioAssay.

Active and inactive are the calls of the source.

The target of one experiment is Albumin (Bos taurus) (UniProt P02769). The experiment is described as follows: bovine serum albumin binders on microarray, profiling panel, artefact control for SMM control protein annotation, biochemical, small-molecule microarray, Alexa647 label, 635/667 nm fluorescence (AID 1118).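 Also: score merges 667 nm emission intensity and signal-to-noise per printed compound spot.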 As to conditions: BSA-A647 binding, fluorescence 635 nm, higher = more signal.
The nature of experiment [1]: small-molecule microarray binders of probe aXIP, primary screen, biochemical, NeuroSMM set, 635/667 nm fluorescence (AID 1119).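 Also: probe is the protein aXip251-270 applied at 1 µg/mL to compound-printed slides; binding of probe to printed compounds measured as 667 nm fluorescence plus signal to noise.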 As to conditions: higher = more signal, called active from +8 up or from −8 down.
A short description of experiment [2]: small-molecule binders of probe aNOTCH3, primary screen, biochemical, small-molecule microarray, 635/667 nm fluorescence (AID 1120).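 Also: probe is a biotin-tagged antibody raised against NOTCH3 rather than NOTCH3 protein; score merges spot fluorescence near 667 nm with spot signal to noise.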 As to conditions: higher = more signal.
Experiment [3] is described as follows: small-molecule binders of probe aNOTCH2, primary screen, biochemical, small-molecule microarray, 635/667 nm fluorescence (AID 1121).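 Also: score merges feature fluorescence read at 667 nm with its signal to noise.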 As to conditions: higher = more signal.
The target in experiment [4] is Carbonic anhydrase 2 (Homo sapiens) (UniProt P00918). The experiment can be described thus: CAII small-molecule binders, profiling panel, biochemical, small-molecule microarray, Alexa647-labelled CAII (AID 1122). As to conditions: CAII-A647 binding fluorescence, higher = more signal.
Experiment [5] can be described thus: COS7 lysate on small-molecule microarray, probe aHis, 635 nm (AID 1123).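 Also: z-score combines 667nm fluorescence intensity with signal-to-noise per printed compound spot.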 As to conditions: COS7 cell lysate, fluorescence, higher = more signal.
The nature of experiment [6]: compound binding in COS7 lysate, probe aLAP1, primary screen, cell lysate, small-molecule microarray (AID 1124).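 Also: lysate comes from COS7 cells expressing LAP1 and is applied at 0.3 µg/mL; score merges spot fluorescence near 667 nm with signal-to-noise over triplicate slides.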 As to conditions: probe aLAP1, fluorescence, higher = more signal.
Another experiment deals with Sam68 (KHDRBS1). The experiment can be described thus: Sam68 small-molecule binders, primary screen, biochemical, small-molecule microarray, 635 nm fluorescence (AID 1125).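 Also: score merges 667 nm channel intensity with signal to noise over triplicate slides.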 As to conditions: small-molecule microarray binding, higher = more signal.
Experiment [7] concerns Chordin-like protein 2 (CHRDL2). The experiment is described as follows: CHRDL2 small-molecule binders, primary screen, biochemical, small-molecule microarray, 635 nm fluorescence (AID 1126).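 Also: printed compound slides probed with Chrdl2 protein at 4 µg/mL for 1 h at 4 C; score merges 667 nm emission intensity with signal to noise over three replicate slides.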 As to conditions: small-molecule microarray binding, fluorescence 635 nm; higher = more signal.
The target of experiment [8] is Concanavalin-A (Canavalia ensiformis) (UniProt P02866). The experiment can be described thus: ConA small-molecule binders, primary screen, artefact control for SMM control protein annotation, biochemical, small-molecule microarray, Alexa647 label, 635 nm (AID 1127).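 Also: z combines 667 nm emission intensity with signal-to-noise across three replicate slides.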 As to conditions: ConA-A647 binding fluorescence, higher = more signal.
The nature of experiment [9]: anti-His antibody binders, primary screen, artefact control for SMM control protein annotation, biochemical, small-molecule microarray, 635 nm fluorescence (AID 1128).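 Also: score merges feature fluorescence with signal-to-noise for each printed compound spot.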 As to conditions: anti-His Alexa647 antibody binding, higher = more signal.
Experiment [10] deals with Human papillomavirus type 1a E7 protein (residues 1-88). The experiment is described as follows: HPV1a E7 small-molecule binders, primary screen, biochemical, small-molecule microarray, residues 1-88, 635 nm (AID 1129). As to conditions: small-molecule microarray binding, fluorescence 635 nm; higher = more signal.
The target in experiment [11] is Focal adhesion kinase 1 (Homo sapiens) (UniProt Q05397). The experiment is described as follows: small-molecule microarray binders of FAK, primary screen, biochemical, 635/667 nm fluorescence, BSA, DTT (AID 1130).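 Also: composite of spot emission at 667 nm and signal to noise over triplicate slides.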 As to conditions: PTK2 binding, 635 nm fluorescence, higher = more signal.
For experiment [12], the system named is Fibrinogen (Alexa647-labelled). The experiment is described as follows: fibrinogen binders on compound microarrays, profiling panel, artefact control for SMM control-protein annotation, biochemical, small-molecule microarray, 635/667 nm fluorescence (AID 1131).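 Also: z-score merges 667 nm fluorescence with per-spot signal-to-noise over triplicate slides.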 As to conditions: fibrinogen-A647 binding fluorescence, higher = more signal.
The target of experiment [13] is Follistatin (Homo sapiens) (UniProt P19883). The experiment can be described thus: follistatin binders on small-molecule microarrays, primary screen, biochemical, small-molecule microarray, 635/667 nm fluorescence (AID 1132). As to conditions: FST binding, 635 nm fluorescence, higher = more signal.
For experiment [14], the target named is Fibroblast growth factor 2 (Homo sapiens) (UniProt P09038). The experiment is described as follows: FGF2 binders on small-molecule microarrays, primary screen, biochemical, small-molecule microarray, 635/667 nm fluorescence (AID 1133). As to conditions: small-molecule microarray binding, FGF2, fluorescence 635/667; higher = more signal.
Experiment [15] in a line: mitochondrial membrane potential change in A549 cells, profiling panel, cell-based, JC-1 fluorescence, basal, 24 h, 100 nL (AID 1138).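 Also: A549 lung adenocarcinoma cells under basal conditions with no added stimulus; test concentration not given here.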 As to conditions: higher = more signal.
The subject of another experiment is Lefty1. The experiment is described as follows: Lefty1 binders on small-molecule microarrays, primary screen, biochemical, small-molecule microarray, 635/667 nm fluorescence (AID 1139). As to conditions: small-molecule microarray binding, fluorescence 635/667; higher = more signal.
The test system of experiment [16] is wheat germ agglutinin (Triticum aestivum), Alexa647-labelled. The experiment can be described thus: wheat germ agglutinin binders on compound microarrays, profiling panel, artefact control for SMM control-protein annotation, biochemical, small-molecule microarray, 635/667 nm fluorescence (AID 1140).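 Also: score merges 667 nm feature emission with signal to noise over triplicate slides.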 As to conditions: WGA-A647 binding, 635 nm fluorescence, higher = more signal.

In experiment [17] the target is Luciferin 4-monooxygenase (Photinus pyralis) (UniProt P08659). The experiment is described as follows: firefly luciferase enzyme inhibitors, primary screen, biochemical, luminescence, purified enzyme, 2006 set (AID 1141).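 Also: cell-free assay with purified firefly luciferase at 100 ng per well in PBS; test concentration not given here.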 As to conditions: SteadyGlo luminescence, 30 min, higher = more signal, called active from +8 up or from −8 down.
Luciferin 4-monooxygenase (Photinus pyralis), sequence (P08659 whole entry, looked up): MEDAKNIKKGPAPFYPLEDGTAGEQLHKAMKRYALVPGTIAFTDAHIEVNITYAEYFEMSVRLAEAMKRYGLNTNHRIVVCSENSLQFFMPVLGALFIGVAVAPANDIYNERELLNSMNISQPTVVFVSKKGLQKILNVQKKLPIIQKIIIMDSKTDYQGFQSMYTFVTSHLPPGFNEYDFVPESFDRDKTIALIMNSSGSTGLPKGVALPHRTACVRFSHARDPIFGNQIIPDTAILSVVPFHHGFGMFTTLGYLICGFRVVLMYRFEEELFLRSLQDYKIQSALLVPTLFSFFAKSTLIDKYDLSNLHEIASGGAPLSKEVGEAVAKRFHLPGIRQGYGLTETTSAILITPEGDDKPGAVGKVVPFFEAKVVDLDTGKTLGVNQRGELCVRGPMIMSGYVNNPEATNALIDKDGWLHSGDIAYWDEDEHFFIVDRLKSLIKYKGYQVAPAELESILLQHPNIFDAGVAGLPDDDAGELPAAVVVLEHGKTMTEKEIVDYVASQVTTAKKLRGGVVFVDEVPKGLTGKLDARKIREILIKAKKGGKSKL

Albumin (Bos taurus), sequence (P02769 whole entry, looked up): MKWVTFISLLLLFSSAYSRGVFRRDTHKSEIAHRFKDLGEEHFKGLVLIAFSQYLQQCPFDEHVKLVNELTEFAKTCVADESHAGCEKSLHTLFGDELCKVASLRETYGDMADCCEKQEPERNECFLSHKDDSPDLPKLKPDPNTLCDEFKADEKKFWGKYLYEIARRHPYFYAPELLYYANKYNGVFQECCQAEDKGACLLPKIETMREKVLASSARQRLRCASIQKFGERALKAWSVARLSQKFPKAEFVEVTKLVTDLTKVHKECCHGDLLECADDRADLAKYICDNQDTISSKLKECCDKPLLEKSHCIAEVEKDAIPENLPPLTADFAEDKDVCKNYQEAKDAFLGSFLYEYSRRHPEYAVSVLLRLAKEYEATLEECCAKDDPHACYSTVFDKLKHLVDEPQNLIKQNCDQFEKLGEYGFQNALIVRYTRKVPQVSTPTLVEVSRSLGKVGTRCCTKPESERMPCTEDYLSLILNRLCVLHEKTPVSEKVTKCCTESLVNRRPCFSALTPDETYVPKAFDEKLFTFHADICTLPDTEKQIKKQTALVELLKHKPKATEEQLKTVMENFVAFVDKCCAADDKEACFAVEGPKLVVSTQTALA
Focal adhesion kinase 1 (Homo sapiens), sequence (Q05397 whole entry, looked up): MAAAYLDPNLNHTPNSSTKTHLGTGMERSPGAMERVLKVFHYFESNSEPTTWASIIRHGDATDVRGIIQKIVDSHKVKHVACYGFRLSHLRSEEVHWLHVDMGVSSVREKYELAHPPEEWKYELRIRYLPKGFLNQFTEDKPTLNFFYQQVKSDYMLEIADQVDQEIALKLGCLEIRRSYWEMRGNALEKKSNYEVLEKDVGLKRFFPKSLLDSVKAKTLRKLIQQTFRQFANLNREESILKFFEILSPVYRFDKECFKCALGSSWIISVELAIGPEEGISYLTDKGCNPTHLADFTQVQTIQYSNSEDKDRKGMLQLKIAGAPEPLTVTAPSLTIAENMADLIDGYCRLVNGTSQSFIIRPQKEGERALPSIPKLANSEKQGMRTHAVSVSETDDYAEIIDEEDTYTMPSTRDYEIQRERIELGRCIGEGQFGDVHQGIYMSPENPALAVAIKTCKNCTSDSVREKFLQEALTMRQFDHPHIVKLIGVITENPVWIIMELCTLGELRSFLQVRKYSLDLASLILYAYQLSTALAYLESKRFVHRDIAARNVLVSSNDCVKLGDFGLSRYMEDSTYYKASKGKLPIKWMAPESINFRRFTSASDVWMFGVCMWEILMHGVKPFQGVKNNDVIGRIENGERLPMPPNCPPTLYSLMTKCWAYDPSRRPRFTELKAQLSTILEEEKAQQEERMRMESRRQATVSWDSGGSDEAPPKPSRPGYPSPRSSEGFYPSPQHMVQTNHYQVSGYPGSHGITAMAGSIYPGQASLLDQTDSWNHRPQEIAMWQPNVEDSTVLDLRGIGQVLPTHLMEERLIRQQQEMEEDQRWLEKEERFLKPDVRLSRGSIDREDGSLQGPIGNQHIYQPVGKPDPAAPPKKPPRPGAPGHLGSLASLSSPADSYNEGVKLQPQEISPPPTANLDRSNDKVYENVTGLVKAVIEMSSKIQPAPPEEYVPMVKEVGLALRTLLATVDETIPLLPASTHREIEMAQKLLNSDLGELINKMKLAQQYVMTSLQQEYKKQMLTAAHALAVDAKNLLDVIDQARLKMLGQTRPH
Fibroblast growth factor 2 (Homo sapiens), sequence (P09038 whole entry, looked up): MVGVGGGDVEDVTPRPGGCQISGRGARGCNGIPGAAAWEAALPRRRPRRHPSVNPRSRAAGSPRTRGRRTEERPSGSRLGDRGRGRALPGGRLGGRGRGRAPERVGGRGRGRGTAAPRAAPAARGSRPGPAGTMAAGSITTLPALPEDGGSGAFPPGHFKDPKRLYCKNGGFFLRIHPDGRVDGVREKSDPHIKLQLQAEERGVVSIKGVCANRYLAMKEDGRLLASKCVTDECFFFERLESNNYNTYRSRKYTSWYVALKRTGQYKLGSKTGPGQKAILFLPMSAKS
Concanavalin-A (Canavalia ensiformis), sequence (P02866 whole entry, looked up): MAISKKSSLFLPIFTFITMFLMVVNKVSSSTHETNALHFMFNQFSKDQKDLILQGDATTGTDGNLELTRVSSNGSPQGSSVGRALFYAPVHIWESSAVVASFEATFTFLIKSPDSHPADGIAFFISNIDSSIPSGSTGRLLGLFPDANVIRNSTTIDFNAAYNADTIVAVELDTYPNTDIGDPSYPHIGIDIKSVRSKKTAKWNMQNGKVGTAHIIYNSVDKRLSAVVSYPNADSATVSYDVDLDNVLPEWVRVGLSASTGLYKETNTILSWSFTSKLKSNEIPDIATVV
Follistatin (Homo sapiens), sequence (P19883 whole entry, looked up): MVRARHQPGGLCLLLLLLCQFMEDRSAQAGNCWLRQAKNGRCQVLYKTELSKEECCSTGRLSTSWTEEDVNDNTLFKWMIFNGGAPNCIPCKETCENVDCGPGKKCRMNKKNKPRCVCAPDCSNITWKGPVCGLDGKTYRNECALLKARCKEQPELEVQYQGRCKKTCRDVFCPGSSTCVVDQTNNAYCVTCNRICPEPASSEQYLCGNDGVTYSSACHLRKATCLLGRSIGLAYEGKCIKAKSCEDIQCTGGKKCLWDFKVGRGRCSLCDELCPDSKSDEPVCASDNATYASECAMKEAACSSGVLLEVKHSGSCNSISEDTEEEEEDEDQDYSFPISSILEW

`CCCCOC(OCCCC)C(O)CSc1ccc2ccccc2c1` (stereo not given): the composite z-score with Albumin (Bos taurus) is -0.196; in [2], 0.0669; in experiment [3], -0.0682; in experiment [4], 0.028; in [5], 0.125; in experiment [6], -0.0593. Moreover, the composite z-score came to 1.02 in the experiment on Sam68 (KHDRBS1); 0.537 in experiment [7]; 0.196 in experiment [8]; 0.147 in [9]; 0.776 in experiment [10]; 0.0661 in experiment [11]. The composite z-score came to 0.329 in experiment [12]; 0.586 in experiment [13]; 0.296 in experiment [14]; 0.489 in the experiment on Lefty1; 0.264 in experiment [16]. Besides, the composite Z-score in experiment [1] was -0.444 (inactive). In addition, the z-score in experiment [15] was 0.428; in experiment [17] it was -0.842 (inactive).
With `CO[C@@H]1COC(=O)[C@@H]2CCCN2C(=O)[C@@H](C)COC(=O)CCC[C@H]1C`, the composite z-score with Albumin (Bos taurus) is 0.379; in experiment [2] it was 0.109; in [3], -0.16; in experiment [4] it was -0.126; in experiment [5] it was 0.0072; in [6], 0.557. Further, the composite z-score is 1.27 in the experiment with Sam68 (KHDRBS1); 0.438 in experiment [7]; -0.0031 in [8]; 0.176 in experiment [9]; 0.0997 in experiment [10]; 0.154 in experiment [11]. Further, the composite z-score in experiment [12] amounted to 0.482; in experiment [13], 0.529; in experiment [14] it was 0.264; with Lefty1, 0.486; in experiment [16] it was 0.2. Further, the composite Z-score in experiment [1] is 0.305 (inactive). Besides, the results for the z-score in [15] and in experiment [17] were -0.601 and 0.173 (inactive), respectively.
On to `CSCC[C@@H]1NC(=O)CC=C[C@@H](C)COC(=O)[C@H](C)COC1=O`, for which the composite z-score with Albumin (Bos taurus) was -0.891; in experiment [2] it was -0.172; in [3], 0.059; in experiment [4] it was -0.682; in experiment [5] it was -0.808; in experiment [6], -0.848. The composite z-score in the experiment with Sam68 (KHDRBS1) is 1.02; in [7], 1.64; in experiment [8], -2.98; in [9] it was -1.14; in experiment [10], -1.34; in experiment [11], -0.697. Further, the composite z-score in [12] is -3.03; in [13], 1.45; in experiment [14] it was 1.95; in the experiment on Lefty1, 1.85; in experiment [16], -0.663. In addition, in [1], the composite Z-score is 3.62 (inactive). The z-score in experiment [15] was 1.64; in experiment [17], -1.95 (inactive).
For `COc1ccc(O[C@H]2C=C[C@@H](c3ccccc3)O[C@@H]2CON=C(C)CCN2CCCc3nc(C)c(C)cc32)cc1`, the composite z-score is 0.118 with Albumin (Bos taurus); 0.0225 in experiment [2]; -0.048 in [3]; 0.437 in experiment [4]; 0.896 in experiment [5]; 0.271 in experiment [6]. Besides, the composite z-score in the experiment on Sam68 (KHDRBS1) was 1.05; in experiment [7], 0.369; in [8] it was 0.946; in experiment [9], 1.5; in [10], 0.957; in experiment [11], 0.0143. For the same molecule, the composite z-score in experiment [12] came to 0.328; in [13], 0.651; in experiment [14], 0.529; in the experiment on Lefty1 it was 0.408; in experiment [16], 0.584. Besides, in experiment [1], the composite Z-score was 0.528 (inactive). Also, the z-score was 1.16 in experiment [15] and 0.715 (inactive) in experiment [17].
With `O=C1C[C@H](c2ccccc2)[C@H](c2ccc(Br)cc2)O1`, the composite z-score is 0.275 in the experiment with Albumin (Bos taurus); -0.182 in [2]; -0.117 in experiment [3]; -0.202 in experiment [4]; -0.652 in [5]; -1.07 in experiment [6]. In addition, the composite z-score with Sam68 (KHDRBS1) is -0.179; in experiment [7], 0.143; in experiment [8] it was -0.394; in experiment [9] it was 0.443; in experiment [10], -0.374; in experiment [11], 0.718. In addition, the composite z-score in [12] is -0.233; in experiment [13], -0.126; in experiment [14], -0.0946; in the experiment with Lefty1, 0.0985; in [16], -0.236. Also, in [1], the composite Z-score was 0.372 (inactive). The z-score in [15] is -0.421; in experiment [17], -1.8 (inactive).
Turning to `COC(=O)[C@@H]1CC[C@H](C)[C@@H](c2ccc(Br)cc2)N1C(=O)C(F)(F)F`, the composite z-score in the experiment with Albumin (Bos taurus) was -0.591; in [2] it was -0.232; in experiment [3] it was -0.1; in experiment [4], -0.292; in [5], 0.23; in [6] it was 0.0015. For the same molecule, the composite z-score is -0.412 in the experiment with Sam68 (KHDRBS1); -0.183 in experiment [7]; -0.317 in experiment [8]; -0.0497 in experiment [9]; -1.42 in [10]; -0.0957 in experiment [11]. Besides, the composite z-score in [12] is -0.0695; in experiment [13], -0.202; in experiment [14] it was -0.0514; in the experiment with Lefty1, -0.125; in [16] it was -0.321. For the same molecule, the composite Z-score in experiment [1] is -0.225 (inactive). The z-score in experiment [15] was 0.0789; in [17], -0.1 (inactive).
On to `CO[C@H]1COC(=O)CC=C[C@@H](C)COC(=O)[C@H]2CCCN2C(=O)CC=C[C@H]1C`, for which the composite z-score was -0.893 with Albumin (Bos taurus); -0.122 in experiment [2]; -0.166 in experiment [3]; -0.516 in experiment [4]; -0.916 in [5]; 0.449 in experiment [6]. Moreover, the composite z-score with Sam68 (KHDRBS1) is 0.536; in experiment [7] it was 1.19; in [8], -0.923; in experiment [9], -0.19; in experiment [10], -1.54; in [11] it was -0.0701. The composite z-score was -1.05 in experiment [12]; 1.46 in experiment [13]; 1.96 in experiment [14]; 1.68 in the experiment on Lefty1; -0.604 in experiment [16]. For the same molecule, the composite Z-score in [1] was 0.297 (inactive). Also, the z-score was 1.06 in experiment [15] and -1.32 (inactive) in experiment [17].
With `CC(CCN1CCc2nc(-c3ccccc3)c(-c3ccccc3)cc2C1)=NO[C@H](C)c1cn([C@H](CO)Cc2ccccc2)nn1`, the composite z-score with Albumin (Bos taurus) was 0.901; in experiment [2] it was -0.155; in [3], -0.161; in experiment [4], 0.367; in experiment [5], 0.585; in experiment [6], 0.0245. The composite z-score was -0.29 in the experiment with Sam68 (KHDRBS1); 0.26 in [7]; 0.158 in experiment [8]; 0.955 in experiment [9]; 0.137 in [10]; 0.0132 in [11]. Besides, the composite z-score turned out to be 0.689 in experiment [12]; 0.677 in experiment [13]; 0.882 in experiment [14]; 0.313 in the experiment on Lefty1; 0.158 in experiment [16]. Besides, the composite Z-score in experiment [1] is -0.248 (inactive). The figures for the z-score in [15] and in experiment [17] were 2.22 and -0.595 (inactive), respectively.
